Experimental data taken from PubChem BioAssay (NCATS).
Records with an inconclusive call do not appear. Calls of active or inactive are those of the source. Calls follow the shape of the dose curve; as a rule, active = well fitted curve in the direction sought with a large enough effect; inconclusive = small, poorly fitted or top-dose-only effect, or another doubt; inactive = no such curve, though single readings can be large; an effect the other way counts as inactive or inconclusive.

What was measured:
[1] = biological target: Rap guanine nucleotide exchange factor 3 (Homo sapiens) (UniProt O95398); assay: Confirmatory qHTS for antagonist of cAMP-regulated guanine nucleotide exchange factor 3 (EPAC1) (AID 1645880); also: nearly all actives have a fitted effect of over 55% in size; also: potency is read from the fitted curve at half-maximal effect
Method in brief: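 Nucleotide exchange uses 100 nM EPAC1, 250 nM RAP1B-BODIPY-GDP and 50 uM GDP, with compounds in a concentration-titration series. After 5 min at room temperature, fluorescence (480 nm ex/540 nm em) is read every 5 min for 30 min. Data are normalized to control ATA and DMSO.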

[2] = biological target: Rap guanine nucleotide exchange factor 3 (Homo sapiens) (UniProt O95398); assay: Confirmatory qHTS for agonist of cAMP-regulated guanine nucleotide exchange factor 3 (EPAC1) (AID 1645881); also: nearly all actives have a fitted effect of over 75% in size; also: potency is read from the fitted curve at half-maximal effect;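 as to activation: EPAC1 catalysed release of BODIPY-GDP from Rap1B seen as fluorescence loss; 100% = effect of cAMP agonist control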
[3] = biological target: Rap guanine nucleotide exchange factor 4 (Homo sapiens) (UniProt Q8WZA2); assay: Confirmatory qHTS for agonist of cAMP-regulated guanine nucleotide exchange factor 4 (EPAC2) (AID 1645884);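 also: nucleotide exchange releases bodipy-GDP from Rap1 and this lowers its fluorescence; nearly all actives have a fitted effect of over 65% in size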; also: potency is read from the fitted curve at half-maximal effect; as to activation: % is scaled to controls: 0 for no effect and ±100 for the full control effect
[4] = biological target: Rap guanine nucleotide exchange factor 4 (Homo sapiens) (UniProt Q8WZA2); assay: Confirmatory qHTS for antagonist of cAMP-regulated guanine nucleotide exchange factor 4 (EPAC2) (AID 1645885); also: nearly all actives have a fitted effect of over 25% in size; also: potency is read from the fitted curve at half-maximal effect; as to activity change, negative = inhibition: % is scaled to controls: 0 for no effect and ±100 for the full control effect
[5] = biological target: Rap guanine nucleotide exchange factor 3 (Homo sapiens) (UniProt O95398); assay: Counterscreen qHTS for antagonist of cAMP-regulated guanine nucleotide exchange factor 3 (EPAC1) (AID 1645888);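 also: fluorescence loss as bound BODIPY-GDP is released from Rap1B; % of control where 0% means no effect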
Method in brief: (§1)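 Measured: fluorescence of BODIPY-GDP bound to Rap1B, which falls as exchange proceeds. Conditions include 50 uM competing GDP, 5 and 30 min reads, and a later cAMP challenge for antagonist detection.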

[6] = biological target: Rap guanine nucleotide exchange factor 3 (Homo sapiens) (UniProt O95398); assay: Counterscreen qHTS for agonist of cAMP-regulated guanine nucleotide exchange factor 3 (EPAC1) (AID 1645889); also: nearly all actives have a fitted effect of over 40% in size; also: potency is read from the fitted curve at half-maximal effect; as to activation: % of control where 0% means no effect
Method in brief: as §1

Chain of Rap guanine nucleotide exchange factor 3 (Homo sapiens) (O95398 whole entry, looked up): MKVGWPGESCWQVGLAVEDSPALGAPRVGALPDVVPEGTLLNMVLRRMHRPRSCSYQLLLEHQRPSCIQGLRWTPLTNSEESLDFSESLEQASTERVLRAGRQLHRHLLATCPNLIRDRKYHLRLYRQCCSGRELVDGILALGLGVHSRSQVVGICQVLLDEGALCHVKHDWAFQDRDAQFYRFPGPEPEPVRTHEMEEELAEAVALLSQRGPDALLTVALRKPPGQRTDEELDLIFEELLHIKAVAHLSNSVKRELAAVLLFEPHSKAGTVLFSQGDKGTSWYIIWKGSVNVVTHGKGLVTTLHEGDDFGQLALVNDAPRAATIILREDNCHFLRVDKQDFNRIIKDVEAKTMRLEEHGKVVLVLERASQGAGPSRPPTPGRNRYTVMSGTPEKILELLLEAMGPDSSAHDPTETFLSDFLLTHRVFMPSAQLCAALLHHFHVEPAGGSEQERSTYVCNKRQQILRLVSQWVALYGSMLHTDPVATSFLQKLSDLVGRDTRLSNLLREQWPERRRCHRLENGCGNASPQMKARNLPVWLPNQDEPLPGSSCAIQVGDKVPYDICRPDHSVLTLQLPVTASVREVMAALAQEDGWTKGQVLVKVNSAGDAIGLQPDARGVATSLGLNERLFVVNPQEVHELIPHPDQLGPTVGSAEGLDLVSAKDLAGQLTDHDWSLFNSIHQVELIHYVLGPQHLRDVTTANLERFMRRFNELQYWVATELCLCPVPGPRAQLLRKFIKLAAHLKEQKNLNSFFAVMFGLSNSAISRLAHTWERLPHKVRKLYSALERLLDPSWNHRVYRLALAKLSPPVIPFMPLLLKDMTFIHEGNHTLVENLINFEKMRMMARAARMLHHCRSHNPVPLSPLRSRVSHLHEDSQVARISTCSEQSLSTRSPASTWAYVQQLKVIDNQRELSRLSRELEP
Chain of Rap guanine nucleotide exchange factor 4 (Homo sapiens) (Q8WZA2 whole entry, looked up): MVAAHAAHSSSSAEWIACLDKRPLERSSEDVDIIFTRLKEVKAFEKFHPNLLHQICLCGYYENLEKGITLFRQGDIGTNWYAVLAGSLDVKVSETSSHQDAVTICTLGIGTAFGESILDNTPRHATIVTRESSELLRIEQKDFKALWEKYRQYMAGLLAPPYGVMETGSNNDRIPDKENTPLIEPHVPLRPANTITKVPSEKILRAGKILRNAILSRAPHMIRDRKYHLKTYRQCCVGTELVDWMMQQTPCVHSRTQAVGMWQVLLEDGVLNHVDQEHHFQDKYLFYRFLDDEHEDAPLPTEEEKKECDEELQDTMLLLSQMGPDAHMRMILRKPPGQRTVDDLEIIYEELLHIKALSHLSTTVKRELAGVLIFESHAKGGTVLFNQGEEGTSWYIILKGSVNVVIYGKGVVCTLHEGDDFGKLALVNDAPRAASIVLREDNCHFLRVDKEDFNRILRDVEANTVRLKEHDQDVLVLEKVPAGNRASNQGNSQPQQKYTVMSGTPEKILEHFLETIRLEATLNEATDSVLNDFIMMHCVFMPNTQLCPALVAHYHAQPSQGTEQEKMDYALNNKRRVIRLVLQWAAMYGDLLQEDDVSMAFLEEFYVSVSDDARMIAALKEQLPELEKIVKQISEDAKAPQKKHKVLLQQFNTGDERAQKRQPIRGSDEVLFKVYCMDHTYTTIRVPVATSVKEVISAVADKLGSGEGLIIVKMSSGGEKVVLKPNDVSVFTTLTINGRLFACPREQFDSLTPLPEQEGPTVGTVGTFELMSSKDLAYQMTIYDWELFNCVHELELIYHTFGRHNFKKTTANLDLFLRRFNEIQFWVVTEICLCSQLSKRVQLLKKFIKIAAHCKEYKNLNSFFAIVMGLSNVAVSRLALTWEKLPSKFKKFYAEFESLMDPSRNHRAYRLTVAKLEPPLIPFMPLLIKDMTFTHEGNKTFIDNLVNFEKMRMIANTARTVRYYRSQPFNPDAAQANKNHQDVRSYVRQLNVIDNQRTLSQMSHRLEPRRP

COc1ccc(C(=O)COC(=O)CCN2C(=O)C3CC=CCC3C2=O)c(OC)c1 (stereo unspecified)
inactive: Potency [1] | Potency [2] | activation [3] 1.05% [at 17.1 µM, percent relative to cAMP agonist control] | Potency [4] | activity change, negative = inhibition [5] -27.6% [at 30.8 µM] | activation [6] -0.565% [at 30.8 µM]

Cc1ccc2c(c1)C=CC(C#N)N2C(=O)c1ccccc1 (stereo unspecified)
inactive: Potency [1] | Potency [2] | Potency [3] | Potency [4] | Potency [5] | Potency [6]

CC1(C(=O)NS(=O)(=O)c2ccc3ccccc3c2)CCN1C(=O)C1(c2ccc(Cl)cc2)CCC1 (stereo unspecified)
inactive: Potency [2] | Potency [3] | Potency [4] | Potency [5] | Potency [6]
active: Potency [1] 37.9 µM

CC1Cc2nc(SCC(=O)NCc3ccccc3)n(Cc3ccccc3)c(=O)c2S1 (stereo unspecified)
inactive: Potency [1] | Potency [2] | activation [3] 2.68% [at 17.1 µM, percent relative to cAMP agonist control] | Potency [4] | activity change, negative = inhibition [5] 0.448% [at 30.8 µM] | activation [6] 14% [at 30.8 µM]

CC1CC(C)CN(C(=O)c2cccc(S(=O)(=O)Nc3cc(C(F)(F)F)ccc3Cl)c2)C1 (stereo unspecified)
active: Potency [1] 13.5 µM
inactive: Potency [2] | Potency [3] | Potency [4] | Potency [5] | Potency [6]

CN1C(=O)C2(C(C#N)=C(N)N(c3cc(Cl)cc(Cl)c3)C3=C2C(=O)CC(C)(C)C3)c2ccccc21 (stereo unspecified)
inactive: Potency [1] | Potency [2] | Potency [3] | Potency [4] | Potency [5] | Potency [6]

CCOC(=O)c1ccc(NC(=O)CSc2nc(=O)n3cccc(C)c3n2)cc1
inactive: Potency [1] | Potency [2] | Potency [3] | Potency [4] | Potency [5] | Potency [6]

O=C(O)c1ccc(Nc2ncnc3ccccc23)cc1
inactive: Potency [1] | Potency [2] | Potency [3] | Potency [4] | Potency [5] | Potency [6]

Cc1ccc(-c2nc3ccc(Br)cn3c2Cc2ccccc2C(F)(F)F)cc1
inactive: Potency [2] | Potency [3] | Potency [5] | Potency [6]
active: Potency [1] 84.9 µM | Potency [4] 47.8 µM

Cc1cc2ccccn2c1C(=O)c1ccc(Cl)cc1
active: Potency [6] 0.141 µM
inactive: Potency [1] | Potency [2] | Potency [3] | Potency [4] | Potency [5]

c1ccc(-c2nc(C3CCCCC3)c3ccccc3n2)cc1
inactive: Potency [1] | Potency [2] | activation [3] 3.01% [at 17.1 µM, percent relative to cAMP agonist control] | Potency [4] | activity change, negative = inhibition [5] -1.41% [at 30.8 µM] | activation [6] 34% [at 30.8 µM]

Cc1ccccc1OCc1nc2ccccc2n1Cc1ccccc1Cl
inactive: Potency [1] | Potency [2] | Potency [3] | Potency [4] | Potency [5] | Potency [6]

CCC(=O)C1=C(c2cccc([N+](=O)[O-])c2)N(C(=O)CC)n2c(nnc2-c2ccccc2)S1
inactive: Potency [1] | Potency [2] | Potency [3] | Potency [4] | Potency [5] | Potency [6]

NNc1nc2c(Cl)ccc(Cl)c2s1
inactive: Potency [1] | Potency [2] | Potency [3] | Potency [4] | Potency [5] | Potency [6]

Cc1cc(N=Nc2ccccc2C(=O)O)c(C)c(C)c1O
active: Potency [1] 39.8 µM
inactive: Potency [2] | activation [3] -13.7% [at 17.1 µM, percent relative to cAMP agonist control] | Potency [4] | activity change, negative = inhibition [5] -28.9% [at 30.8 µM] | activation [6] 4.71% [at 30.8 µM]

COC(=O)c1sc(-c2ccc(C(C)(C)C)cc2)cc1NC(=O)c1ccccc1C(=O)O
inactive: Potency [2] | activation [3] 5.26% [at 17.1 µM, percent relative to cAMP agonist control] | Potency [4] | activity change, negative = inhibition [5] -19.7% [at 30.8 µM] | activation [6] 9.25% [at 30.8 µM]
active: Potency [1] 50.1 µM

N#Cc1cc(C(=O)c2ccccc2O)cn(-c2nccs2)c1=O
active: Potency [2] 112 µM | Potency [3] 100 µM | Potency [4] 47.8 µM | Potency [6] 39.8 µM
inactive: Potency [1] | Potency [5]

Cc1ccccc1OCCC(=O)OCC(=O)N1CCN(S(=O)(=O)c2ccc(Cl)cc2)CC1
inactive: Potency [1] | Potency [2] | activation [3] 7.52% [at 17.1 µM, percent relative to cAMP agonist control] | Potency [4] | activity change, negative = inhibition [5] -4.15% [at 30.8 µM] | activation [6] 26.1% [at 30.8 µM]

CC(C)CS(=O)(=O)C1=NN2C(=N)/C(=C\c3ccc(OC(=O)c4ccco4)cc3)C(=O)N=C2S1
inactive: Potency [2] | Potency [3] | Potency [4] | Potency [5] | Potency [6]
active: Potency [1] 37.9 µM

Cc1nnnn1-c1ccc(CC(=O)O)cc1
inactive: Potency [1] | Potency [2] | activation [3] -2.24% [at 17.1 µM, percent relative to cAMP agonist control] | Potency [4] | activity change, negative = inhibition [5] -6.83% [at 30.8 µM] | activation [6] -1.16% [at 30.8 µM]

COc1cccc(OC)c1C(=O)Nc1ccccc1Sc1ccccc1
inactive: Potency [1] | Potency [2] | Potency [3] | Potency [4] | Potency [5] | Potency [6]

COCCNC(=O)CSc1nc2cc3c(cc2c(=O)n1CCCCCC(=O)NCc1ccc(OC)cc1)OCO3
inactive: Potency [1] | Potency [2] | Potency [3] | Potency [4] | Potency [5] | Potency [6]

Cn1c(=O)cc(N2CCN(C(=O)c3ccco3)CC2)[nH]c1=O
inactive: Potency [1] | Potency [2] | Potency [3] | Potency [4] | Potency [5] | Potency [6]

CC(=O)C1=C(c2ccc(C)cc2)N(C(C)=O)n2c(nnc2C2CCCCC2)S1
inactive: Potency [1] | Potency [2] | Potency [3] | Potency [4] | Potency [5] | Potency [6]

CCOc1ccc(N2C(=O)Nc3ccccc3C2(O)C(=O)NCc2ccc(C)cc2)cc1 (stereo unspecified)
inactive: Potency [1] | Potency [2] | activation [3] -4.83% [at 17.1 µM, percent relative to cAMP agonist control] | Potency [4] | activity change, negative = inhibition [5] -5.47% [at 30.8 µM] | activation [6] 7.84% [at 30.8 µM]

Cc1nn(CC(=O)N(C)C2CCS(=O)(=O)C2)c(C)c1[N+](=O)[O-] (stereo unspecified)
inactive: Potency [1] | Potency [2] | activation [3] 2.8% [at 17.1 µM, percent relative to cAMP agonist control] | Potency [4] | activity change, negative = inhibition [5] -13.2% [at 30.8 µM] | activation [6] 30.9% [at 30.8 µM]

COc1ccc(-c2nnc(SCC(=O)c3ccco3)n2-c2ccccc2)cc1
inactive: Potency [1] | Potency [2] | activation [3] 3.77% [at 17.1 µM, percent relative to cAMP agonist control] | Potency [4] | activity change, negative = inhibition [5] -13.6% [at 30.8 µM] | activation [6] 4.19% [at 30.8 µM]

CCCCC(CC)Cn1c(Oc2ccccc2)nc2c1c(=O)n(C)c(=O)n2C (stereo unspecified)
inactive: Potency [1] | Potency [2] | Potency [3] | Potency [4] | Potency [5] | Potency [6]

CCCc1nn2c(=O)cc(COC(=O)c3cccc(NC(=O)CCc4ccccc4)c3)nc2s1
inactive: Potency [1] | Potency [2] | Potency [3] | Potency [4] | Potency [5] | Potency [6]

CN(Cc1ccc(F)cc1)C(=O)c1cccc(OCc2ccccc2)c1
inactive: Potency [1] | Potency [2] | activation [3] 10.9% [at 17.1 µM, percent relative to cAMP agonist control] | Potency [4] | activity change, negative = inhibition [5] 1.29% [at 30.8 µM] | activation [6] -0.388% [at 30.8 µM]

Cc1cc(S(=O)(=O)Nc2ccccc2C)ccc1F
active: Potency [4] 13.5 µM
inactive: Potency [1] | Potency [2] | Potency [3] | Potency [5] | Potency [6]

CCOC(=O)c1cc(C(C)(C)C)nc(SC)c1C#N
inactive: Potency [1] | Potency [2] | Potency [3] | Potency [4] | Potency [5] | Potency [6]

N#C/C(=C(/O)CCl)c1nc2c(s1)CCc1ccccc1-2
inactive: Potency [2] | Potency [3] | Potency [4] | Potency [5] | Potency [6]
active: Potency [1] 6.75 µM

CCOC(=O)c1ccccc1NC(=S)N1CCC(N2CCCCC2)CC1
inactive: Potency [1] | Potency [2] | Potency [3] | Potency [4] | Potency [5] | Potency [6]

CCCN(CC(=O)Nc1ccccc1C)C(=O)C1CCN(S(=O)(=O)c2ccccc2C(F)(F)F)CC1
inactive: Potency [1] | Potency [2] | Potency [3] | Potency [4] | Potency [5] | Potency [6]

O=C(O)C(c1ccccc1)N1C(=O)/C(=C\c2ccc(O)c(O)c2)SC1=S (stereo unspecified)
active: Potency [1] 6.75 µM | Potency [4] 21.3 µM
inactive: Potency [2] | Potency [3] | Potency [5] | Potency [6]
